According to the supplement of paper PMC3334620:
In all, about 33,000 sequences were measured (“E-score (-0.5 to 0.5)”: median about -0.053, highest 2% from about 0.37 on). Only a selection was taken, and the highest values are over-represented in it overall.

Each sequence was assayed against Hap1 (UniProt P0CE41) (assay: PBM E-score (8-mer binding enrichment) (E-score (-0.5 to 0.5)); higher = stronger / more preferred TF binding). Conditions: protein concentration: 200 nM; construct: GST-DNA-binding domain.
UniProt P0CE41, sequence (P0CE41 whole entry, the tested form may be a part): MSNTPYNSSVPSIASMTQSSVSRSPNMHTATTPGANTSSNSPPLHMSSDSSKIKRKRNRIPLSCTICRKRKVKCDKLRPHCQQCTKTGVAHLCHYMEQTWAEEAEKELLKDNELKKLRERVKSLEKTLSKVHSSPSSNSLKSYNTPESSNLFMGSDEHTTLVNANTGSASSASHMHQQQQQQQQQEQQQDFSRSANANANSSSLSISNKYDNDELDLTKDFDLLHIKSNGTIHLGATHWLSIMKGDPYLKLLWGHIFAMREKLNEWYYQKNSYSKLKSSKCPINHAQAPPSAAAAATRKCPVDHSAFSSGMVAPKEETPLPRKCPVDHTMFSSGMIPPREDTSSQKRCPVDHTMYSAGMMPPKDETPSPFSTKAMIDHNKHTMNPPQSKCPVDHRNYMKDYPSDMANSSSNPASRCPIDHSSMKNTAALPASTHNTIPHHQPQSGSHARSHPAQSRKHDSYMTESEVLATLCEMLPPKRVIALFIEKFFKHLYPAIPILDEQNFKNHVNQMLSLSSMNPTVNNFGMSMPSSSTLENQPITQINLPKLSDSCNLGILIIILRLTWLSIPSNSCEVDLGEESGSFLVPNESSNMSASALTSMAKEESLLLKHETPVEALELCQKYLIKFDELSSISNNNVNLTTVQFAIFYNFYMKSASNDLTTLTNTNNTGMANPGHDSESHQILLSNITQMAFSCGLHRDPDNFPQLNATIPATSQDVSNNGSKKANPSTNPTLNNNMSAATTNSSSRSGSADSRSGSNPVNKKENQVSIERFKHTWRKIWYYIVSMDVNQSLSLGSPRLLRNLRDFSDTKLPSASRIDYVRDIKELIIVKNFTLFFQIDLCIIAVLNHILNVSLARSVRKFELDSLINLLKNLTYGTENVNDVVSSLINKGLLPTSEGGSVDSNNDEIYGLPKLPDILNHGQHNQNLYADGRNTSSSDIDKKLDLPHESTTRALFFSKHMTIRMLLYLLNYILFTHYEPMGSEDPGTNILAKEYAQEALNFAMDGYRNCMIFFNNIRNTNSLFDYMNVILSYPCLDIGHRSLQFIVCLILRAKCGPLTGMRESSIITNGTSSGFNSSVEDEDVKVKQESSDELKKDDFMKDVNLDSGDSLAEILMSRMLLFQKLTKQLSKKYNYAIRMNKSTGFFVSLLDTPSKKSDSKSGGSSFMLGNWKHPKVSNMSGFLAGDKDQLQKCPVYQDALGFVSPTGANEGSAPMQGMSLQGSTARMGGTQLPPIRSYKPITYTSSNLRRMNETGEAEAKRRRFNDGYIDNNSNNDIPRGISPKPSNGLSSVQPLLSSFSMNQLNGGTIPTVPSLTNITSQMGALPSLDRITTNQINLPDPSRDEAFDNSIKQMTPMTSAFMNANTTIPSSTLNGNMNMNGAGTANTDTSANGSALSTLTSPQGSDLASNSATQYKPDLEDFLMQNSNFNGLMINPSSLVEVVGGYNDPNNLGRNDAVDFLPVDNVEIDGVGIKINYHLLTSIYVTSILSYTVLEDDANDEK
Description: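 Universal 'all 10-mer' protein binding microarrays (Agilent AMADID 015681) probed with GST-tagged S. cerevisiae TFs (full-length or DBD) made by in vitro transcription/translation (PURExpress), about 100-200 nM. Bound TF was detected with fluorescent anti-GST. Each ungapped 8-mer (which stands for itself and its reverse complement) is scored by the PBM enrichment score (E-score), a modified Wilcoxon-Mann-Whitney statistic from -0.5 to +0.5, computed with the Universal PBM Analysis Suite. Scale: above 0.35 generally sequence-specific binding.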
For AACGGAAA, the “PBM E-score” value was 0.385.
With GAGAATGA the “PBM E-score” value was -0.137.
For ATCGGAGG, the “PBM E-score” value was 0.227.
CCTGGAGC was tested, and the “PBM E-score” value was -0.197.
AGGAGGAA was tested, and the “PBM E-score” value was -0.218.
With GATCTGCC the “PBM E-score” value was 0.03.
For CTGCCCGA, the “PBM E-score” value was 0.202.
In the case of CATCCGAG, the “PBM E-score” value is reported as 0.265.
ACTGAAGG was tested, and the “PBM E-score” value was -0.129.
With CGTCCAAA the “PBM E-score” value was 0.0813.
For GCCCTCGC, the “PBM E-score” value was -0.0401.
In the case of CTCCGATA, the “PBM E-score” value is reported as 0.432.
In the case of TACCGACA, the “PBM E-score” value is reported as 0.209.
With ACCGAGAA the “PBM E-score” value was 0.271.
In the case of TTACCGAA, the “PBM E-score” value is reported as 0.233.
CTAAATCA was tested, and the “PBM E-score” value was -0.138.
For AATCCCGA, the “PBM E-score” value was 0.409.
With GCAACCCC the “PBM E-score” value was 0.0182.
AAATCCAG was tested, and the “PBM E-score” value was 0.0422.
In the case of CGGATTTA, the “PBM E-score” value is reported as 0.489.
For ACTTCCGG, the “PBM E-score” value was 0.382.
In the case of GCCCGGAC, the “PBM E-score” value is reported as 0.401.
ATCTATCG was tested, and the “PBM E-score” value was 0.268.
CTCCGGAA was tested, and the “PBM E-score” value was 0.422.
In the case of AGGTGCTC, the “PBM E-score” value is reported as -0.269.
ATACCGTC was tested, and the “PBM E-score” value was 0.0985.
With GGAAGACC the “PBM E-score” value was 0.0832.
With CATCACAG the “PBM E-score” value was -0.258.
In the case of ACGAAAAC, the “PBM E-score” value is reported as 0.124.
In the case of AAGGCCGT, the “PBM E-score” value is reported as 0.212.
CGGTGATC was tested, and the “PBM E-score” value was 0.26.
For GTCGCGTA, the “PBM E-score” value was -0.051.
With ACGCCCGT the “PBM E-score” value was 0.251.
For GCTCTTCC, the “PBM E-score” value was 0.0685.
In the case of CGGAGGTC, the “PBM E-score” value is reported as 0.261.
GACCCCGA was tested, and the “PBM E-score” value was 0.285.
With CGGACATA the “PBM E-score” value was 0.489.
ATCAACAT was tested, and the “PBM E-score” value was -0.109.
With CGACTTAA the “PBM E-score” value was -0.169.
For GGGCTTTA, the “PBM E-score” value was 0.132.
GATCCGAC was tested, and the “PBM E-score” value was 0.273.
For AGCCAAGA, the “PBM E-score” value was -0.26.
CGACCGTA was tested, and the “PBM E-score” value was 0.0335.
In the case of ACGCCGGA, the “PBM E-score” value is reported as 0.381.
With TGCGAAAA the “PBM E-score” value was -0.00129.
With AACCGATA the “PBM E-score” value was 0.421.
With GTACCGTA the “PBM E-score” value was 0.0486.
With GTCCGTGA the “PBM E-score” value was 0.303.
In the case of TAGCCGAA, the “PBM E-score” value is reported as 0.314.
With ATCCCCCG the “PBM E-score” value was 0.366.
With CGGCCGGA the “PBM E-score” value was 0.436.
With ACGGAACA the “PBM E-score” value was 0.241.
TAATTAGA was tested, and the “PBM E-score” value was 0.0224.
With CGCGCTTA the “PBM E-score” value was 0.209.
ATCACCGA was tested, and the “PBM E-score” value was 0.417.
For CGGAGTAA, the “PBM E-score” value was 0.37.
ACTTCGGC was tested, and the “PBM E-score” value was 0.377.
In the case of GGGGGTTA, the “PBM E-score” value is reported as -0.181.
ACCTCGGC was tested, and the “PBM E-score” value was 0.377.
With AGGTGCTA the “PBM E-score” value was -0.132.
With AAGCAGCT the “PBM E-score” value was -0.114.
With GTCGGAGA the “PBM E-score” value was 0.355.
In the case of GAGCGCGA, the “PBM E-score” value is reported as 0.0945.
In the case of CCTCCGCA, the “PBM E-score” value is reported as 0.173.
For GAACATGA, the “PBM E-score” value was -0.0648.
For CGCGAATA, the “PBM E-score” value was 0.182.
With CTCGGTCC the “PBM E-score” value was 0.35.
In the case of ATTCCGGG, the “PBM E-score” value is reported as 0.374.
GGTCCGTA was tested, and the “PBM E-score” value was 0.329.
In the case of ATCTCGGG, the “PBM E-score” value is reported as 0.356.
With AACGCCGT the “PBM E-score” value was 0.273.
With AGGACGAG the “PBM E-score” value was -0.282.
ATGAAGCG was tested, and the “PBM E-score” value was -0.208.
With AACGGATT the “PBM E-score” value was 0.338.
With ATGCGGAA the “PBM E-score” value was 0.24.
GCACTGGA was tested, and the “PBM E-score” value was -0.275.
CAATCCGC was tested, and the “PBM E-score” value was 0.191.
CGCCGGAA was tested, and the “PBM E-score” value was 0.357.
For AAAGCCTG, the “PBM E-score” value was -0.184.
With CAGTTCGA the “PBM E-score” value was -0.156.
In the case of AGTAGTAC, the “PBM E-score” value is reported as 0.105.
AAGTCCGG was tested, and the “PBM E-score” value was 0.47.
For GCCGGAAA, the “PBM E-score” value was 0.395.
With GCTCGATA the “PBM E-score” value was 0.0192.
In the case of AAACACCT, the “PBM E-score” value is reported as -0.0632.
With ACTCCGCA the “PBM E-score” value was 0.156.
In the case of AACACCAA, the “PBM E-score” value is reported as -0.314.
In the case of AGCTTTGA, the “PBM E-score” value is reported as -0.0822.
CGGCTTTA was tested, and the “PBM E-score” value was 0.464.
With ATCACCGC the “PBM E-score” value was 0.234.
For CTCCCGGC, the “PBM E-score” value was 0.33.
With CCCACCGA the “PBM E-score” value was 0.0319.
With AATGCCTC the “PBM E-score” value was -0.116.
For CGGATACC, the “PBM E-score” value was 0.218.
With CTCCTAAC the “PBM E-score” value was -0.191.
In the case of CTCTGTCA, the “PBM E-score” value is reported as -0.296.
In the case of ATCTGCAA, the “PBM E-score” value is reported as -0.287.
For CTACTCCA, the “PBM E-score” value was -0.0772.
With AGCCCTTA the “PBM E-score” value was -0.128.
With CAATCCGG the “PBM E-score” value was 0.375.
For GGGTTATA, the “PBM E-score” value was 0.0789.
For AGTGGAAC, the “PBM E-score” value was 0.0266.
For CGGCTAGC, the “PBM E-score” value was 0.0611.
AGCGGTCG was tested, and the “PBM E-score” value was 0.123.
For AACTATGG, the “PBM E-score” value was -0.0562.
With ACTCAGGA the “PBM E-score” value was -0.123.
For CCCCGATC, the “PBM E-score” value was 0.35.
With TTCCGAAA the “PBM E-score” value was 0.363.
In the case of CCGCTATA, the “PBM E-score” value is reported as 0.27.
For ACGCAACT, the “PBM E-score” value was 0.064.
For AACGTTGT, the “PBM E-score” value was -0.162.
In the case of ACCGATAG, the “PBM E-score” value is reported as 0.373.
ATCCTCGA was tested, and the “PBM E-score” value was -0.107.
GGCGAAAC was tested, and the “PBM E-score” value was 0.194.
With GCTCAGTA the “PBM E-score” value was -0.239.
With GGCAAGCC the “PBM E-score” value was -0.0221.
ACGGGTTA was tested, and the “PBM E-score” value was 0.0135.
With AAAGCCGA the “PBM E-score” value was 0.426.
In the case of CCGGTCCG, the “PBM E-score” value is reported as 0.42.
With GAAACGTA the “PBM E-score” value was -0.151.
For GGGGGTAC, the “PBM E-score” value was 0.215.
With AGGCGATA the “PBM E-score” value was 0.119.
ATCGCCCA was tested, and the “PBM E-score” value was -0.0821.
GAGCGTTA was tested, and the “PBM E-score” value was -0.121.
ATCTCGGA was tested, and the “PBM E-score” value was 0.385.
For AAGCCGGG, the “PBM E-score” value was 0.238.
CGCCCGGC was tested, and the “PBM E-score” value was 0.335.
With AGCGGAGG the “PBM E-score” value was 0.158.
In the case of ACACGGAT, the “PBM E-score” value is reported as 0.209.
For GGGGTTTA, the “PBM E-score” value was 0.266.
For CCCAGCCC, the “PBM E-score” value was -0.174.
ATATCTTC was tested, and the “PBM E-score” value was 0.152.
For AGCCAGCA, the “PBM E-score” value was -0.268.
For GACCGGTA, the “PBM E-score” value was 0.243.
For CCGGCCTC, the “PBM E-score” value was 0.182.
ATGTCCGC was tested, and the “PBM E-score” value was 0.374.
In the case of AGTCTTCC, the “PBM E-score” value is reported as -0.0885.
For ACCGGCGC, the “PBM E-score” value was 0.267.
With CCTTGTCA the “PBM E-score” value was -0.311.
For GCCTTTTA, the “PBM E-score” value was -0.0799.
In the case of ACCGCACG, the “PBM E-score” value is reported as -0.0174.
For CGAGTTAC, the “PBM E-score” value was -0.0647.
With AGCCGAGA the “PBM E-score” value was 0.267.
In the case of ATTATCCA, the “PBM E-score” value is reported as -0.0526.
In the case of AGTTTGAG, the “PBM E-score” value is reported as -0.0293.
With AGACACGC the “PBM E-score” value was -0.0363.
With AACCGAGG the “PBM E-score” value was 0.148.
In the case of AATCGGCA, the “PBM E-score” value is reported as 0.224.
With ACCAGTGA the “PBM E-score” value was -0.18.
With AGTCCATC the “PBM E-score” value was -0.027.
For AATTACCC, the “PBM E-score” value was 0.0864.
For ATATCGGC, the “PBM E-score” value was 0.455.
For GAGTCCGC, the “PBM E-score” value was 0.249.
With ATTGTCCA the “PBM E-score” value was -0.128.
GCGGACGA was tested, and the “PBM E-score” value was 0.366.
In the case of CGTCGGAA, the “PBM E-score” value is reported as 0.306.
In the case of GATCCGGC, the “PBM E-score” value is reported as 0.375.
CAGATATC was tested, and the “PBM E-score” value was 0.199.
In the case of GGGTCATA, the “PBM E-score” value is reported as -0.00686.
With GTACGGTA the “PBM E-score” value was 0.0448.
With CCTCGGAC the “PBM E-score” value was 0.39.
CTGCACTA was tested, and the “PBM E-score” value was 0.0173.
For TGACTCAA, the “PBM E-score” value was -0.251.
For AGTCCGAT, the “PBM E-score” value was 0.432.
In the case of GCCAACAC, the “PBM E-score” value is reported as 0.0365.
In the case of GATGCGAA, the “PBM E-score” value is reported as -0.0227.
ACGACGGA was tested, and the “PBM E-score” value was 0.199.
With CTCGGAGA the “PBM E-score” value was 0.407.
For AAATTCTA, the “PBM E-score” value was -0.166.
In the case of AAGTCCAG, the “PBM E-score” value is reported as -0.056.
CTCTCGAA was tested, and the “PBM E-score” value was -0.332.
For AGCCGGTG, the “PBM E-score” value was 0.326.
